The source made the active and inactive calls. Unless noted, how the calls were made is not given here.

The text below walks through data of PubChem BioAssay.

Assay [1] is described as follows: resazurin metabolic signal in HepG2 cells – cell-based, resazurin fluorescence, 24 h, PK04 Diversity Set, profiling panel (AID 1172). Further: test concentration not given here. The conditions noted are these: HepG2 viability, higher = more signal. Background: Alamar Blue is a resazurin reagent that responds to reducing activity.
Assay [2] can be described thus: budding yeast growth changes without added modifier – OD600, strain BY4716, 24 h, basal condition, primary screen (AID 1173). Particulars: S. cerevisiae BY4716 growth, OD600, 24 h; higher = more signal, called active from +8 up or from −8 down.
The nature of assay [3]: viability profiling in MM1S myeloma cells – cell-based, resazurin fluorescence, basal, 24 h, PK04 Diversity Set, profiling panel (AID 1174).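 Further: MM1S multiple myeloma cell line; test concentration not given here.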 The conditions noted are these: higher = more signal, called active from +8 up or from −8 down.
Assay [4] has as its target Dihydroorotate dehydrogenase (quinone), mitochondrial (Plasmodium falciparum (isolate 3D7)) (UniProt Q08210). The assay can be described thus: inhibition of P. falciparum DHODH – biochemical, C-terminal His tag, absorbance 600 nm, primary screen (AID 1175).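 Further: recombinant parasite enzyme with a five histidine tag at its C terminus; test concentration not given here.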 The conditions noted are these: PfDHODH enzyme, DCIP absorbance 600 nm; higher = more signal, called active from +8 up or from −8 down.

Assay [5] is described as follows: inhibition of PAO1 biofilm formation – strain PAO1, LB-PBS medium, absorbance 600 nm, primary screen (AID 1176). Further: test concentration not given here. The conditions noted are these: P. aeruginosa PAO1 growth/biofilm, A600, 12 h; higher = more signal.
Assay [6] is described as follows: growth modulation of vineyard yeast isolate – strain RM11-1a, OD600, basal, 24 h, primary screen (AID 1177).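 Further: cultures grown under basal conditions with no added stressor; test concentration not given here.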 Particulars: S. cerevisiae RM11-1a growth, OD600, 24 h; higher = more signal, called active from +8 up or from −8 down.
Assay [7] in a line: growth of efflux-deficient E. coli DRC39 – strain DRC39, OD650, 24 h, E. coli filamentation inducers, primary screen (AID 1178).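 Further: growth measured as culture turbidity by optical density at 650 nm; test concentration not given here.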 The conditions noted are these: E. coli DRC39 acrAB, higher = more signal, called active from +8 up or from −8 down.
The nature of assay [8]: growth of efflux-deficient E. coli DRC39 – strain DRC39, OD650, 48 h, E. coli filamentation inducers, primary screen (AID 1179).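 Further: screen aims at cell division blockers that make cells filament.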 The conditions noted are these: E. coli DRC39 delta-acrAB growth, higher = more signal, called active from +8 up or from −8 down.
Assay [9] is described as follows: viability profiling in RPMI8226 myeloma cells – cell-based, resazurin fluorescence, basal, 24 h, PK04 Diversity Set, profiling panel (AID 1180).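 Further: RPMI8826 multiple myeloma cell line at 5000 cells per well; test concentration not given here.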 Particulars: higher = more signal.
Assay [10] addresses E3 ubiquitin-protein ligase XIAP (Homo sapiens) (UniProt P98170). The assay can be described thus: small molecules binding XIAP protein – biophysical, small-molecule microarray, fluorescence 635 nm, primary screen (AID 1181).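 Further: score merges 667 nm emission and signal to noise over triplicate slides.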 Particulars: higher = more signal.

Chain of E3 ubiquitin-protein ligase XIAP (Homo sapiens) (P98170 whole entry, looked up): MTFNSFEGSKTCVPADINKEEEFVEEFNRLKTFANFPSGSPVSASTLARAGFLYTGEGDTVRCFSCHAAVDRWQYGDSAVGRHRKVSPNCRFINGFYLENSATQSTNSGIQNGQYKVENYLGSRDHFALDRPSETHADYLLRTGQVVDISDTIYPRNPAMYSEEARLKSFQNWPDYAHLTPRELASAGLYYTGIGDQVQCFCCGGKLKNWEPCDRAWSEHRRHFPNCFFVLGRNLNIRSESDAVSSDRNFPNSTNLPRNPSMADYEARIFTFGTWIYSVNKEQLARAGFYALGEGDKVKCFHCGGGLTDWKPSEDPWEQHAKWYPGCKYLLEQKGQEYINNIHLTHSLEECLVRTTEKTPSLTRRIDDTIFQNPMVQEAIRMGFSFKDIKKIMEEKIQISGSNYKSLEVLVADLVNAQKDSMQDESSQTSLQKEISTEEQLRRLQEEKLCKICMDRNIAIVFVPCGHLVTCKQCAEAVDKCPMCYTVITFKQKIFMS
Chain of Dihydroorotate dehydrogenase (quinone), mitochondrial (Plasmodium falciparum (isolate 3D7)) (Q08210 whole entry, looked up): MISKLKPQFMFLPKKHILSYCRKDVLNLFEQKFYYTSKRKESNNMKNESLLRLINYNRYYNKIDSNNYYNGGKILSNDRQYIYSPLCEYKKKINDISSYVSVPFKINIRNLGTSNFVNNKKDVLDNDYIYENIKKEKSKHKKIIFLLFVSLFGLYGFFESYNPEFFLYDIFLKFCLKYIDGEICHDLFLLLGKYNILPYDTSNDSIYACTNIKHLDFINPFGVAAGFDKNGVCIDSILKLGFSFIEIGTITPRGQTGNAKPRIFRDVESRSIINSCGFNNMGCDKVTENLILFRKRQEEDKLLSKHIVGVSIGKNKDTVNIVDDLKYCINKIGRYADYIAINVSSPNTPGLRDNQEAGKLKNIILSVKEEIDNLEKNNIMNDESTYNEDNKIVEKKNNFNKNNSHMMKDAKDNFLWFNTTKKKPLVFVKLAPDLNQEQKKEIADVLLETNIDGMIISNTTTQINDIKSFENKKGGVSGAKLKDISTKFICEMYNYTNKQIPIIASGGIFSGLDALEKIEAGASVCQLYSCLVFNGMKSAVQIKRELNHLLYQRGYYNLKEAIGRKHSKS

Regarding `O=C1CCCC2OC12C(O)CCc1ccccc1` (stereo not given), the z-score was -1.06 in [1]; -0.372 (inactive) in [2]; -0.397 (inactive) in assay [3]; -0.127 (inactive) in assay [5]; 0.142 (inactive) in [6]; 0.637 (inactive) in [7]. Further, the figures for the z-score in assay [8] and in [9] were 0.489 (inactive) and 0.145, respectively. In addition, the composite z-score was -0.103 (inactive) in assay [4] and -0.0238 in assay [10].
With `O=C(NN=C1C[C@@H](O)[C@@H](O)[C@@H]2[C@@H]3C(=O)N(c4cccc(Oc5ccccc5)c4)C(=O)[C@@H]3CC[C@@H]12)OCc1ccccc1`, the z-score is -0.198 in assay [1]; 0.498 (inactive) in assay [2]; 0.243 (inactive) in assay [3]; 0.0942 (inactive) in assay [5]; 0.775 (inactive) in [6]; -0.134 (inactive) in assay [7]. Further, the results for the z-score in assay [8] and in [9] were -0.192 (inactive) and 0.464, respectively. Further, the results for the composite z-score in [4] and in assay [10] were 0.351 (inactive) and -0.0506, respectively.
Turning to `CCCCCN1CC=CC23O[C@@H]4C=CCOC(=O)[C@@H]4[C@H]2C(=O)N(C(CO)C(C)C)[C@@H]3C1=O` (stereo not given in full), the z-score in assay [1] was 0.862; in assay [2] it was 1.02 (inactive); in assay [3] it was 0.111 (inactive); in [5], 0.0126 (inactive); in [6], 0.89 (inactive); in assay [7], -0.128 (inactive). For the same compound, the z-score in assay [8] was -0.301 (inactive); in [9], -0.0045. Also, the composite z-score was 0.204 (inactive) in assay [4] and 0.266 in assay [10].
`Cn1c(=O)n2n(c1=O)[C@H]1[C@H](O)[C@@H]3O[C@@H]3C(=NOC[C@@H](O)COCc3ccco3)[C@H]1CC2`: the z-score in assay [1] is -0.31; in assay [2], -0.419 (inactive); in [3], -0.877 (inactive); in assay [5], 0.823 (inactive); in assay [6], -0.17 (inactive); in assay [7], -0.157 (inactive). Besides, the z-score in assay [8] is 0.317 (inactive); in assay [9], -0.378. In addition, the values for the composite z-score in assay [4] and in assay [10] were 0.0599 (inactive) and -0.0382, respectively.
As for `COC(=O)[C@H](C)NC(=O)CCC1CC(OC(=O)NCCc2ccc(F)cc2)CC2(CCCC(COC(=O)NCCc3ccc(Cl)cc3)O2)O1` (stereo not given in full), the z-score in assay [1] was 0.315; in assay [2], 0.592 (inactive); in assay [3], 0.349 (inactive); in [5] it was 0.45 (inactive); in [6], 0.825 (inactive); in [7], 0.718 (inactive). Also, the results for the z-score in assay [8] and in assay [9] were 0.942 (inactive) and 0.761, respectively. Further, the results for the composite z-score in assay [4] and in [10] were -0.532 (inactive) and -0.0918, respectively.
Consider `CC(C)CON=C1C[C@@H](O)[C@@H](O)[C@@H]2[C@@H]3C(=O)N(C[C@@H]4CCCO4)C(=O)[C@@H]3CC[C@H]12`, for which the z-score in assay [1] is 0.511; in assay [2] it was -0.138 (inactive); in assay [3] it was -0.594 (inactive); in [5] it was 0.884 (inactive); in assay [6], -0.776 (inactive); in assay [7], -0.353 (inactive). The results for the z-score in assay [8] and in assay [9] were 0.0723 (inactive) and 0.139, respectively. The composite z-score was -0.849 (inactive) in assay [4] and -0.174 in assay [10].
As for `O=C1C[C@@H](O)[C@@H](O)[C@@H]2[C@@H]3C(=O)N(Cc4ccc5c(c4)OCO5)C(=O)[C@@H]3CC[C@@H]12`, the z-score was 0.227 in assay [1]; 0.189 (inactive) in assay [2]; -0.0728 (inactive) in assay [3]; -0.131 (inactive) in [5]; 0.258 (inactive) in [6]; 0.0081 (inactive) in assay [7]. The z-score is 0.0272 (inactive) in assay [8] and -0.707 in [9]. Further, the composite z-score in assay [4] was 0.745 (inactive); in assay [10], 0.0908.
As for `C#C[C@@H](CC)O[Si](C#Cc1ccc(Oc2ccccc2)cc1)(C(C)C)C(C)C`, the z-score was -0.543 in assay [1]; -0.87 (inactive) in assay [2]; -0.613 (inactive) in assay [3]; 0.833 (inactive) in [5]; 0.898 (inactive) in [6]; -0.568 (inactive) in assay [7]. Further, the z-score in [8] was -0.416 (inactive); in [9], -1.1. The composite z-score is -0.661 (inactive) in [4] and -0.0562 in assay [10].
In the case of `COc1ccc(CCNC(=O)[C@@H]2c3ccccc3C(=O)N(c3ccc(C)cn3)[C@H]2c2ccc(CO)cc2)cc1`, the z-score in assay [1] was 0.594; in assay [2] it was -0.742 (inactive); in [3], -0.806 (inactive); in [5], 0.525 (inactive); in assay [6], -0.195 (inactive); in assay [7], 0.0636 (inactive). Further, the z-score in assay [8] is -0.113 (inactive); in [9], 1. In addition, the composite z-score in assay [4] is -0.204 (inactive); in assay [10] it was -0.267.
For `CN1C(=O)C2C=CC(C(O)C(c3ccccc3)c3ccccc3)N(NC(=O)OC(C)(C)C)C2C1=O` (stereo not given), the z-score in [1] was -0.889; in assay [2], -4.58 (inactive); in assay [3], -0.861 (inactive); in assay [5], 0.791 (inactive); in assay [6] it was 0.225 (inactive); in [7], -0.963 (inactive). The figures for the z-score in assay [8] and in assay [9] were -0.577 (inactive) and -0.962, respectively. The composite z-score in assay [4] was -1.08 (inactive); in assay [10], 0.497.
Regarding `CC(C)[C@H](NC(=O)OC(C)(C)C)[C@@H](O)CC(=O)OC(C)(C)C`, the z-score is -0.811 in assay [1]; -0.448 (inactive) in assay [2]; 0.351 (inactive) in [3]; -0.506 (inactive) in [5]; 0.259 (inactive) in assay [6]; -1.69 (inactive) in [7]. The z-score is -0.998 (inactive) in [8] and 0.496 in assay [9]. Besides, the composite z-score in assay [4] is 0.0945 (inactive); in assay [10] it was -0.102.
As to `CC(C)=C1C(=O)C(c2ccccc2)=C2CN3C(=O)N(CCc4ccccc4)C(=O)[C@]3(Cc3ccc(F)cc3)[C@H]21`, the z-score is -1.22 in assay [1]; 0.255 (inactive) in assay [2]; -1.53 (inactive) in [3]; 1.4 (inactive) in assay [5]; 0.223 (inactive) in assay [6]; -0.933 (inactive) in [7]. The values for the z-score in [8] and in assay [9] were -0.853 (inactive) and -0.942, respectively. Further, the results for the composite z-score in assay [4] and in assay [10] were -0.0278 (inactive) and -0.02, respectively.
As to `O=C1[C@H]2[C@H]3[C@H](O)[C@H](O)CC(=NO[C@@H]4O[C@H](CO)[C@@H](O)[C@H](O)[C@H]4O)[C@H]3CC[C@H]2C(=O)N1Cc1ccc2c(c1)OCO2`, the z-score was 0.777 in assay [1]; -0.159 (inactive) in assay [2]; 0.466 (inactive) in assay [3]; -0.249 (inactive) in [5]; 0.929 (inactive) in assay [6]; 0.76 (inactive) in assay [7]. Also, the z-score in assay [8] is 0.385 (inactive); in assay [9], 0.367. Moreover, the composite z-score was 0.461 (inactive) in assay [4] and -0.4 in assay [10].
